# Reference: PubChem BioAssay (NCATS)
# Values without a mark were called inactive. Results filed as inconclusive are left out. Activity calls are given as the source filed them. Calls follow the shape of the dose curve; as a rule, active = well fitted curve in the direction sought with a large enough effect; inconclusive = small, poorly fitted or top-dose-only effect, or another doubt; inactive = no such curve, though single readings can be large; an effect the other way counts as inactive or inconclusive.
# Assay: Confirmation and Secondary Assay for Modulators of Hemoglobin Beta Chain Splicing at IVS2 654 locus (AID 910);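 also: per-well total GFP intensity by laser scanning cytometry after 2-day treatment; % of control where 0% means no effect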
# Conditions: HeLa EGFP-654 splicing reporter, GFP fluorescence, 48 h; series mostly up to 46.1 µM; activation (splicing correction): at the top concentration
# Procedure, shortened: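 HeLa cells stably carrying EGFP interrupted by mutant beta-globin IVS2-654 intron (CMV-driven) were treated with compound for 2 days at 37C; corrected splicing was scored as total peak GFP intensity per well (488 nm excitation, 500-520 nm emission).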
row,Structure (SMILES),activation (splicing correction)
1,CCNc1nc(Cl)nc(NC(C)C)n1,2.7% [at 38.3 µM]
2,ClC1=C(Cl)C2(Cl)C3C4CC(C5OC45)C3C1(Cl)C2(Cl)Cl (stereo not given),0.304% [at 38.3 µM]
3,CCOCN(C(=O)CCl)c1c(C)cccc1CC,-1.63% [at 38.3 µM]
4,ClC(Cl)=C(c1ccc(Cl)cc1)c1ccc(Cl)cc1,0.185% [at 38.3 µM]
5,ClC1=C(Cl)C2(Cl)C3C4C=CC(C4)C3C1(Cl)C2(Cl)Cl (stereo not given),-0.825% [at 38.3 µM]
6,Cc1ccccc1-c1cncnc1NCCc1cnc[nH]1,0.475% [at 38.3 µM]
7,O=C(O)COc1ccc(Cl)cc1Cl,6.23% [at 38.3 µM]
8,COC(=O)NC(=S)Nc1ccccc1NC(=S)NC(=O)OC,-0.0152% [at 38.3 µM]
9,C/C=C/c1ccc2c(c1)OCO2,-0.205% [at 38.3 µM]
10,COP(=S)(OC)Oc1ccc([N+](=O)[O-])cc1,-1.8% [at 38.3 µM]
11,O=S1OCC2C(CO1)C1(Cl)C(Cl)=C(Cl)C2(Cl)C1(Cl)Cl (stereo not given),2.33% [at 38.3 µM]
12,C=CCc1ccc(OC)cc1,0.411%
13,ClC1=C(Cl)C2(Cl)C3C(Cl)C=CC3C1(Cl)C2(Cl)Cl (stereo not given),-2.07% [at 38.3 µM]
14,CNC(=O)O/N=C/C(C)(C)SC,-0.922% [at 38.3 µM]
15,c1ccc(N=Nc2ccccc2)cc1,0.0014%
16,CCc1cccc(CC)c1N(COC)C(=O)CCl,-1.63% [at 38.3 µM]

# Assay: Cell Viability - LYMP2-001 (AID 921);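 also: cells exposed to compound for 24 h at 37 °C; nearly all actives have a fitted effect of over 70% in size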; also: potency is read from the fitted curve at half-maximal effect;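 as to activity change, negative = cytotoxic: 0% = DMSO only and full inhibition = tetraoctylammonium bromide control wells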
# Conditions: LYMP2-001 lymphoblastoid cell viability; series mostly up to 92.2 µM; activity change, negative = cytotoxic: at the top concentration
# Procedure, shortened: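 CellTiter-Glo luminescence (intracellular ATP) after 24 hr compound exposure at 37 C, 2500 lymphoblastoid cells/well in complete medium. AC50 fitted with standard Hill equation; tetraoctylammonium bromide positive control.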
Structure (SMILES),Potency,"activity change, negative = cytotoxic"
ClC(Cl)=C(c1ccc(Cl)cc1)c1ccc(Cl)cc1,inactive,
ClC1=C(Cl)C2(Cl)C3C4C=CC(C4)C3C1(Cl)C2(Cl)Cl (stereo not given),39.8 µM (active),
O=C(O)COc1ccc(Cl)cc1Cl,inactive,
COC(=O)NC(=S)Nc1ccccc1NC(=S)NC(=O)OC,,-10%
C/C=C/c1ccc2c(c1)OCO2,,-5.73%
COP(=S)(OC)Oc1ccc([N+](=O)[O-])cc1,,-17.2%
C=CCc1ccc(OC)cc1,,10.9%
c1ccc(N=Nc2ccccc2)cc1,,-42.6%

# Assay: Confirmation and Secondary Assay for Modulators of Hemoglobin Beta Chain Splicing at IVS2 705 locus (AID 930);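 also: HeLa cells stably expressing the EGFP-705 splicing reporter; GFP fluorescence per well restored by corrected splicing of the IVS2-705 intron in EGFP; % of control where 0% means no effect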
# Conditions: HeLa EGFP-705 splicing reporter, GFP fluorescence, 48 h; series mostly up to 46.1 µM; activation: at the top concentration
# Procedure, shortened: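 Per-well GFP, captured at 1 x 8 µm resolution with 488 nm excitation, served as the read-out for HeLa EGFP-705 cells incubated 2 days with test compound versus DMSO.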
row,Structure (SMILES),activation
1,CCNc1nc(Cl)nc(NC(C)C)n1,-0.883% [at 38.3 µM]
2,ClC1=C(Cl)C2(Cl)C3C4CC(C5OC45)C3C1(Cl)C2(Cl)Cl (stereo not given),0.917% [at 38.3 µM]
3,CCOCN(C(=O)CCl)c1c(C)cccc1CC,0.753% [at 38.3 µM]
4,ClC(Cl)=C(c1ccc(Cl)cc1)c1ccc(Cl)cc1,1.49% [at 38.3 µM]
5,ClC1=C(Cl)C2(Cl)C3C4C=CC(C4)C3C1(Cl)C2(Cl)Cl (stereo not given),-0.0783% [at 38.3 µM]
6,Cc1ccccc1-c1cncnc1NCCc1cnc[nH]1,0.548% [at 38.3 µM]
7,O=C(O)COc1ccc(Cl)cc1Cl,1.53% [at 38.3 µM]
8,COC(=O)NC(=S)Nc1ccccc1NC(=S)NC(=O)OC,0.852% [at 38.3 µM]
9,C/C=C/c1ccc2c(c1)OCO2,1.86% [at 38.3 µM]
10,COP(=S)(OC)Oc1ccc([N+](=O)[O-])cc1,-0.941% [at 38.3 µM]
11,O=S1OCC2C(CO1)C1(Cl)C(Cl)=C(Cl)C2(Cl)C1(Cl)Cl (stereo not given),1.9% [at 38.3 µM]
12,C=CCc1ccc(OC)cc1,2.54%
13,ClC1=C(Cl)C2(Cl)C3C(Cl)C=CC3C1(Cl)C2(Cl)Cl (stereo not given),0.561% [at 38.3 µM]
14,CNC(=O)O/N=C/C(C)(C)SC,1.49% [at 38.3 µM]
15,c1ccc(N=Nc2ccccc2)cc1,-0.984%
16,CCc1cccc(CC)c1N(COC)C(=O)CCl,1.49% [at 38.3 µM]
